Drawing on PubChem BioAssay (Tox21), this text covers Potency for eight compounds.

Molecules are shown by their SMILES. Where “and” joins values, the source holds several entries; their conditions need not be identical. Equal values may be shown once. Inconclusive results are not listed. Some structures have more than one record in an assay (separate samples or runs), and their calls can disagree. Calls of active or inactive are those of the source. Unless noted, calls come from the whole dose curve.

Assay [1] is described as follows: Nuclear factor erythroid 2-related factor 2/antioxidant responsive element (Nrf2/ARE) small molecule agonists: qHTS cell viability counter screen in human keratinocytes (AID 1919968; active = well fitted curve in the direction sought with a large enough effect in the repeat runs; an effect the other way counts as inactive or inconclusive; note: nearly all actives have a fitted effect of over 55% in size). The procedure, abridged: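 Seed 1,500 KeratinoSens cells per well, then incubate 5 h at 37 C/5% CO2. Add compounds in DMSO and incubate 23 h. Add CellTiter-Fluor, wait 1 h and read fluorescence.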
For orientation: qHTS replaces the single test concentration by a dilution series.

Assay [2] is described as follows: Nuclear factor erythroid 2-related factor 2/antioxidant responsive element (Nrf2/ARE) small molecule agonists: luciferase reporter gene qHTS assay in human keratinocytes (AID 1919969; note: nearly all actives have a fitted effect of over 35% in size; note: potency is the fitted concentration of half-maximal effect). (In general: In a reporter assay the amount or activity of a reporter protein is the signal.)
For assay [3], the target named is Gonadotropin-releasing hormone receptor (Homo sapiens) (UniProt P30968). The assay can be described thus: Human gonadotropin-releasing hormone receptor (GnRHR) small molecule agonists, calcium flux assay in GnRHR-HEK293 cells (AID 1920063). Note: nearly all actives have a fitted effect of over 35% in size. Note: potency is the fitted concentration of half-maximal effect. An outline of the steps:
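Cells: HEK293 stably expressing human GnRHR. Steps: overnight (18 h) culture, 1 h calcium dye loading at 37 C, compound addition, kinetic fluorescence read at 480/540 nm. Each compound tested at 15 concentrations in triplicate.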
(Calcium flux is commonly read through the fluorescence of an indicator in the cells.)

Assay [4] concerns the target KiSS-1 receptor (Homo sapiens) (UniProt Q969F8). The experiment in a line: Human kisspeptin (KISS1R) small molecule agonists, calcium flux assay in KISS1R-HEK293 cells (AID 1920064; active = well fitted curve in the direction sought with a large enough effect in the repeat runs; an effect the other way counts as inactive or inconclusive; note: potency is the fitted concentration of half-maximal effect). The procedure, abridged:
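Cells plated and incubated 18 h; dye added, 1 h at 37 C; compounds in DMSO pinned in; signal read at 480/540 nm every second for 3 min. Each compound tested at 15 concentrations in triplicate.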

Assay [5] can be described thus: G protein-coupled receptor (GPCR) small molecule agonists, calcium flux assay: HEK293 wild type cell line counter screen (AID 1920065). Note: potency is the fitted concentration of half-maximal effect. The procedure, abridged: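 Counter-screen of the Tox21 10K library for non-specific calcium release: dye-loaded cells received compounds in DMSO and were monitored by kinetic fluorescence (480/540 nm, 3 min). Fifteen concentrations, run in triplicate.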

The nature of assay [6]: p53 small molecule agonists, cell-based qHTS assay with human liver microsomes (AID 1963577).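 Note: p53 response element beta-lactamase reporter cells with liver microsomes plus NADPH.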 The procedure, abridged:
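With metabolic activation: human liver microsomes (0.5 mg/mL final) plus NADPH (0.5 mg/mL final) added alongside compounds to p53RE-bla cells; 16 h 37 C exposure; beta-lactamase read by LiveBLAzer fluorescence.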

Assay [7] in a line: p53 small molecule agonists, cell-based qHTS assay with rat liver microsomes: qHTS cell viability counter screen (AID 1963580). Note: nearly all actives have a fitted effect of over 45% in size. Note: potency is the fitted concentration of half-maximal effect. The procedure, abridged:
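p53RE-bla HCT-116 cells (4,000/well) rested 5 h at 37 C, then given Tox21 compounds in DMSO with rat liver microsomes (0.5 mg/mL final) plus NADPH (0.5 mg/mL final) for 16 h at 37 C. Viability read by CellTiter-Glo luminescence after 30 min at room temperature.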

Assay [8] in a line: p53 small molecule agonists, cell-based qHTS assay: qHTS cell viability counter screen (AID 1963581). Note: nearly all actives have a fitted effect of over 45% in size. Note: potency is the fitted concentration of half-maximal effect. The procedure, abridged:
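Cells: HCT-116 with p53 response element-driven beta-lactamase. Treatment: 16 h, 37 C, compounds in DMSO. Read: CellTiter-Glo luminescence after 30 min RT.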

A short description of assay [9]: p53 small molecule agonists, cell-based qHTS assay (AID 1963582; active = well fitted activation curve with a large enough effect in the signal ratio in the repeat runs, not every such curve was filed as active; the % refers to the signal ratio). An outline of the steps:
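Quantitative HTS in p53RE-bla cells: after a 5 h settling period, compounds delivered in DMSO were left on cells for 16 h at 37 C, and reporter induction was measured as fluorescence following 2 h substrate loading.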

The target of assay [10] is 5-hydroxytryptamine receptor 2A (Homo sapiens) (UniProt P28223). The assay can be described thus: 5-hydroxytryptamine receptor 2A (HTR2A) small molecule antagonists, cell-based qHTS assay (AID 1963586). Note: nearly all actives have a fitted effect of over 45% in size. An outline of the steps:
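Antagonist-mode intracellular calcium assay: DOI (4 nM) added after 5 min compound pre-incubation at room temperature to dye-loaded HTR2A-CHO cells. Fluorescence followed for 3 min, sampled every second.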

The target is the same in assay [11]. The assay can be described thus: 5-hydroxytryptamine receptor 2A (HTR2A) small molecule agonists, cell-based qHTS assay (AID 1963587). Note: nearly all actives have a fitted effect of over 30% in size. An outline of the steps:
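HTR2A-CHO cells, plated 18 h at 37 C/5% CO2, dye-loaded 1 h at 37 C; compounds in DMSO added by pin tool (agonist mode). Intracellular calcium flux read as kinetic fluorescence on FDSS over 2 min at 1 s intervals.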

In assay [12] the target is Muscarinic acetylcholine receptor M1 (Homo sapiens) (UniProt P11229). The experiment in a line: Cholinergic receptor muscarinic 1 (CHRM1) small molecule antagonists, cell-based qHTS assay (AID 1963588). Note: nearly all actives have a fitted effect of over 40% in size. The procedure, abridged: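 CHRM1-CHO calcium-flux assay, antagonist mode. Cells were seeded 18 h, dye-loaded 1 h at 37 C and given compound for 5 min at RT, then acetylcholine was added at 50nM. FDSS fluorescence was read 3 min; 15 concentrations, three runs.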

Assay [13] has the same target. The experiment in a line: Cholinergic receptor muscarinic 1 (CHRM1) small molecule agonists, cell-based qHTS assay (AID 1963589). Note: nearly all actives have a fitted effect of over 35% in size. Note: potency is the fitted concentration of half-maximal effect. An outline of the steps:
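Agonist-mode qHTS in CHO cells stably carrying human muscarinic M1. Intracellular calcium is tracked by fluorescence every second after compound transfer; each compound runs at 15 concentrations in three independent runs.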

Assay [14] in a line: cAMP Responsive Elements (CRE) small molecule antagonists, cell-based qHTS assay (AID 1963591; active = well fitted inhibition curve with a large enough effect in the signal ratio in the repeat runs, not every such curve was filed as active; the % refers to the signal ratio). The procedure, abridged:
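Antagonist mode: test compounds are co-incubated with the adenylyl cyclase activator NKH477 (0.25 uM final) on CRE-bla HEK293T cells for 3 h at 37 °C, followed by LiveBLAzer substrate loading.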

For assay [15], the target named is Beta-2 adrenergic receptor (Homo sapiens) (UniProt P07550). The assay can be described thus: Adrenergic beta2 receptor (ADRB2) small molecule antagonists, cell-based qHTS assay (AID 1963592). Note: series mostly up to about 92 µM; nearly all actives have a fitted effect of over 50% in size. The procedure, abridged: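 Cells (CHO, stable ADRB2 overexpression) incubated 18-20hr at 37C; compounds added from DMSO; agonist mix (1nM isoproterenol, 100uM IBMX, 25uM Ro-20-1724) added; 0.5hr RT; d2-cAMP and anti-cAMP-cryptate added; 1hr RT; 665/615 nm read.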

Assay [16] shares this target. The assay can be described thus: Adrenergic beta2 receptor (ADRB2) small molecule agonists, cell-based qHTS assay (AID 1963593).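 Note: CHO cells stably overexpressing human ADRB2.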 An outline of the steps: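 CHO cells stably over-expressing ADRB2 were plated overnight at 37C, then dosed with compounds plus a stimulation mix containing 100uM IBMX and 25uM Ro-20-1724 for 0.5hr at room temperature. cAMP was measured by HTRF competition, 1hr.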

In assay [17] the target is D(2) dopamine receptor (Homo sapiens) (UniProt P14416). The experiment in a line: Dopamine D2 receptor (DRD2) small molecule agonists, cell-based qHTS assay (AID 1963594). Note: nearly all actives have a fitted effect of over 35% in size. An outline of the steps:
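HEK293 cells stably expressing DRD2 were cultured 24 h at 37 C, then given Ro20-1724 (0.1 mM final) and compounds for 10 min at room temperature. NKH477 (200nM) was then added for 30 min. cAMP was read by HTRF.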

For assay [18] the target is unchanged. The experiment in a line: Dopamine D2 receptor (DRD2) small molecule antagonists, cell-based qHTS assay (AID 1963595; active = well fitted inhibition curve with a large enough effect in the signal ratio in the repeat runs, with a control signal flat; the % refers to the signal ratio; note: potency is the fitted concentration of half-maximal effect). An outline of the steps: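 DRD2-HEK293; 0.1 mM Ro20-1724; cpd 10 min RT; NKH477 200 nM + quinpirole 12 nM, 30 min RT; HTRF cAMP (cAMP-d2/anti-cAMP cryptate), 665/620 nm ratio after 1 h.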
Assay [19] is described as follows: p53 small molecule agonists, cell-based qHTS assay with human liver microsomes: qHTS cell viability counter screen (AID 1963579). Note: nearly all actives have a fitted effect of over 45% in size. Note: potency is the fitted concentration of half-maximal effect. The procedure, abridged:
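Metabolic activation used human liver microsomes and NADPH, both 0.5 mg/mL final, over 16 hours at 37 C on p53RE-bla cells (4,000/well). Cytotoxicity measured by CellTiter-Glo luminescence, 30 min at room temperature.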

A short description of assay [20]: cAMP Responsive Elements (CRE) small molecule agonists, cell-based qHTS assay (AID 1963590). An outline of the steps: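 Agonist mode qHTS in CRE-bla HEK 293T cells: compounds dosed from DMSO for 3 h at 37 C/5% CO2, followed by LiveBLAzer B/G FRET substrate for 2 h at room temperature.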

Chain of Gonadotropin-releasing hormone receptor (Homo sapiens) (P30968 whole entry, looked up): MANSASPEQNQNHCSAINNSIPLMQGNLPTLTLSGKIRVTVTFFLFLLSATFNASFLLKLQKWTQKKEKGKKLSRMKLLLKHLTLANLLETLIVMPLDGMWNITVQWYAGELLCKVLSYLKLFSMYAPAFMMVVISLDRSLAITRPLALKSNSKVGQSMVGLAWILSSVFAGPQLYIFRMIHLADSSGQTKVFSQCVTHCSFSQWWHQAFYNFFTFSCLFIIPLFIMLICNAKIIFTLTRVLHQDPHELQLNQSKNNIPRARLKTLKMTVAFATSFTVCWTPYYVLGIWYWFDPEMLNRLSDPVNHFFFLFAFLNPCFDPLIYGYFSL
Chain of Muscarinic acetylcholine receptor M1 (Homo sapiens) (P11229 whole entry, looked up): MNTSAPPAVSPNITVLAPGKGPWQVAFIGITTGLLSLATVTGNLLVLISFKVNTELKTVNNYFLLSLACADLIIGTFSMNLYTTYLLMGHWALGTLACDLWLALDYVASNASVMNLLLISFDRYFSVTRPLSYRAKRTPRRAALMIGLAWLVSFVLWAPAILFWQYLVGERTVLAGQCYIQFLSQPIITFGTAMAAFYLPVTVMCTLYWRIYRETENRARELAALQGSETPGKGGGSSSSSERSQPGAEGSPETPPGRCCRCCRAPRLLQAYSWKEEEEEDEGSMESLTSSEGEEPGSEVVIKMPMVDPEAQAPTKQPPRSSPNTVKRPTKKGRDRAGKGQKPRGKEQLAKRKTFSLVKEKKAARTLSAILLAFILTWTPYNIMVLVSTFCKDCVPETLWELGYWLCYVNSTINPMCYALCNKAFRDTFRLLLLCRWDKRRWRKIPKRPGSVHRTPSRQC
Chain of KiSS-1 receptor (Homo sapiens) (Q969F8 whole entry, looked up): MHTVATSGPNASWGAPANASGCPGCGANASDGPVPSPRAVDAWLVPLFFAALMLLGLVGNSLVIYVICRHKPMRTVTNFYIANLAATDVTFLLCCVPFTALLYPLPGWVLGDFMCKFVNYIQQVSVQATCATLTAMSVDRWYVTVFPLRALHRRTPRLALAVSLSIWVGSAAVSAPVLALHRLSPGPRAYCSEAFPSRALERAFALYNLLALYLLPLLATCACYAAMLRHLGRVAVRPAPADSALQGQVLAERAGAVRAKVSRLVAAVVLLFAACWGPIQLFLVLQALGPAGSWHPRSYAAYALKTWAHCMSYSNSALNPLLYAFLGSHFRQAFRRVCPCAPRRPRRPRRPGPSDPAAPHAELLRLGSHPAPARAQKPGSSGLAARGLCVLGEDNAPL
Chain of D(2) dopamine receptor (Homo sapiens) (P14416 whole entry, looked up): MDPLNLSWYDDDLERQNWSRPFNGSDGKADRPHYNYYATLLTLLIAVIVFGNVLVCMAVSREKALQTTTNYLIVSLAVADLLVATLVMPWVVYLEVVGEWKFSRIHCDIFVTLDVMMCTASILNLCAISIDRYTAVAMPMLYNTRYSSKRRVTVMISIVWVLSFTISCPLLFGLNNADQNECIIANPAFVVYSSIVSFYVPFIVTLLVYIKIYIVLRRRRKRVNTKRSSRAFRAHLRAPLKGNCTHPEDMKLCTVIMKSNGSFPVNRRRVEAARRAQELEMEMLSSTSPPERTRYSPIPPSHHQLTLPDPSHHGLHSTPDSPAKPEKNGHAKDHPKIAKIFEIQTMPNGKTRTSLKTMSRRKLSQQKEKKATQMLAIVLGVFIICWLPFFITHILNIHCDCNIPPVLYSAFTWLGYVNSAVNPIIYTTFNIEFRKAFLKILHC
Chain of Beta-2 adrenergic receptor (Homo sapiens) (P07550 whole entry, looked up): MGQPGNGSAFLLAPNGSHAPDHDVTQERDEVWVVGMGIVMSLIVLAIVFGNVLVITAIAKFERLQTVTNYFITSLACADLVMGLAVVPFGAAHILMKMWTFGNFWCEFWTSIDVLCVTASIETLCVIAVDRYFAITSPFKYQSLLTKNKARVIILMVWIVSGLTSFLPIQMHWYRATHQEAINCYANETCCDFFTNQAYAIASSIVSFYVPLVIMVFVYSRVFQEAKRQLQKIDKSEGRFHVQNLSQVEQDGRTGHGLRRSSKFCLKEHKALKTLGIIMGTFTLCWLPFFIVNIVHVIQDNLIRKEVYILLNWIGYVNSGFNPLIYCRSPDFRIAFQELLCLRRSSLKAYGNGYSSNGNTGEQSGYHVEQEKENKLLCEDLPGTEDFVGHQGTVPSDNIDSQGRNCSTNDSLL
Chain of 5-hydroxytryptamine receptor 2A (Homo sapiens) (P28223 whole entry, looked up): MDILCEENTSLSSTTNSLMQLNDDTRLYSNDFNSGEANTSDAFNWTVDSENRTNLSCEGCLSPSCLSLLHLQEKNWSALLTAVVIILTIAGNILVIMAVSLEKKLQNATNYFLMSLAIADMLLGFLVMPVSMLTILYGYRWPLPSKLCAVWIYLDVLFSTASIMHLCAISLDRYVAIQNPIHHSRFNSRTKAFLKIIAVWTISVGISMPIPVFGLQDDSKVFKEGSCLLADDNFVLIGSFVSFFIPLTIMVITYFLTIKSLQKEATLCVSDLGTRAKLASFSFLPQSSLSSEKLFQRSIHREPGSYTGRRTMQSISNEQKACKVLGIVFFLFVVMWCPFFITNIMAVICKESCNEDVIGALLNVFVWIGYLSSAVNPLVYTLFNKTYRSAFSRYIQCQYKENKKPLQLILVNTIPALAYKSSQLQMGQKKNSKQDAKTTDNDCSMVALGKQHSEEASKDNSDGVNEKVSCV

As for `Cc1ncc([N+](=O)[O-])n1C`, the Potency result in assay [1], in assay [2], in assay [3], in assay [4], in [5] and in assay [6] was “inactive” throughout. The Potency entry in assay [7], in assay [8], in assay [9], in [10], in assay [11] and in assay [12] was “inactive” each time. Moreover, the Potency result in assay [13], in [14], in assay [15], in assay [16], in assay [17] and in [18] was “inactive” throughout.
Take `N[C@@H](Cc1cc(I)c(Oc2ccc(O)c(I)c2)c(I)c1)C(=O)O`: the Potency entry in assay [1], in [2], in assay [3], in [4], in assay [5] and in [6] was “inactive” each time. The Potency entry in [19], in assay [9], in assay [20], in assay [14], in [15] and in assay [17] was “inactive” throughout. Moreover, the Potency result in assay [18] is “inactive”.
As for `Nc1ccc(S(=O)(=O)c2ccc(N)cc2)cc1`, the Potency entry in assay [1], in assay [3], in assay [4], in assay [5], in [6] and in [19] was “inactive” each time. The Potency result in assay [8], in assay [9], in assay [10], in assay [11], in assay [12] and in assay [20] was “inactive” each time. Moreover, the Potency result in assay [14], in [15], in assay [16], in assay [17] and in assay [18] was “inactive” in each case. In addition, the Potency entry in assay [2] is “inactive and 27.3 µM (active)”.
For the compound `CCC(=O)OC/C=C/c1ccccc1`, the Potency result in [1], in assay [2], in assay [3], in assay [4], in assay [5] and in assay [6] was “inactive” in each case. Moreover, the Potency result in assay [19], in assay [7], in assay [8], in [9], in assay [10] and in assay [11] was “inactive” in each case. The Potency entry in [12], in [13], in assay [20], in assay [14], in assay [15] and in [16] was “inactive” in each case. Also, the Potency result in assay [17] and in [18] was “inactive” in each case.
For the compound `C=CCc1ccc(O)c(OC)c1`, the Potency result in assay [1], in assay [2], in assay [3], in [4], in [5] and in assay [6] was “inactive” each time. Moreover, the Potency entry in assay [7], in assay [8], in assay [9], in assay [20], in assay [14] and in [15] was “inactive” in each case. Further, the Potency result in assay [16], in assay [17] and in [18] was “inactive” in each case.
Turning to `CC(=O)N[C@@H](CS)C(=O)O`, the Potency result in [1], in [2], in assay [3], in [4], in assay [5] and in assay [6] was “inactive” each time. Besides, the Potency entry in assay [19], in assay [7], in assay [8], in [9], in assay [10] and in assay [11] was “inactive” in each case. Moreover, the Potency result in [12], in assay [13], in [20], in assay [14], in assay [15] and in assay [16] was “inactive” each time. For the same compound, the Potency result in assay [17] and in assay [18] was “inactive” throughout.
On to `CCN=c1cc2oc3cc(NCC)c(C)cc3c(-c3ccccc3C(=O)OCC)c-2cc1C`, for which the Potency entry in assay [1], in [6], in [10] and in assay [12] was “inactive” each time. Besides, the Potency result in [2] is “inactive and 27.3 µM (active)”; in [3], 12.3 µM (active) and 7.76 µM (active); in [4], 17.3 µM (active) and 21.9 µM (active); in assay [5], 38.8 µM (active) and 30.9 µM (active); in assay [19], 40.6 µM (active) and 40.8 µM (active); in assay [8], 45.6 µM (active). Further, the Potency in [13] is 19.4 µM (active) and 19.5 µM (active); in assay [18], 34.4 µM (active).
For `O=S(=O)(O)c1ccc2nc(-c3ccccc3)[nH]c2c1`, the Potency result in assay [1], in assay [2], in assay [3], in [4], in assay [5] and in assay [6] was “inactive” each time. In addition, the Potency result in assay [9], in [10], in assay [11], in assay [12], in [13] and in assay [20] was “inactive” in each case. Moreover, the Potency entry in assay [14], in assay [15], in assay [16] and in [18] was “inactive” throughout. Also, in assay [7], the Potency is 15.5 µM (active).
